From PMC4336329 (PLoS ONE, 2015) come the findings set out here.

Among all 310,000 compounds or so, about 2,200 (0.71%) showed an effect of 50% or more. Effects have a minus sign here. For the sample, strong results were picked, then their nearest neighbours and some compounds at random.

human ether-à-go-go-related gene (hERG) potassium channel, sequence (Q12809 whole entry, looked up): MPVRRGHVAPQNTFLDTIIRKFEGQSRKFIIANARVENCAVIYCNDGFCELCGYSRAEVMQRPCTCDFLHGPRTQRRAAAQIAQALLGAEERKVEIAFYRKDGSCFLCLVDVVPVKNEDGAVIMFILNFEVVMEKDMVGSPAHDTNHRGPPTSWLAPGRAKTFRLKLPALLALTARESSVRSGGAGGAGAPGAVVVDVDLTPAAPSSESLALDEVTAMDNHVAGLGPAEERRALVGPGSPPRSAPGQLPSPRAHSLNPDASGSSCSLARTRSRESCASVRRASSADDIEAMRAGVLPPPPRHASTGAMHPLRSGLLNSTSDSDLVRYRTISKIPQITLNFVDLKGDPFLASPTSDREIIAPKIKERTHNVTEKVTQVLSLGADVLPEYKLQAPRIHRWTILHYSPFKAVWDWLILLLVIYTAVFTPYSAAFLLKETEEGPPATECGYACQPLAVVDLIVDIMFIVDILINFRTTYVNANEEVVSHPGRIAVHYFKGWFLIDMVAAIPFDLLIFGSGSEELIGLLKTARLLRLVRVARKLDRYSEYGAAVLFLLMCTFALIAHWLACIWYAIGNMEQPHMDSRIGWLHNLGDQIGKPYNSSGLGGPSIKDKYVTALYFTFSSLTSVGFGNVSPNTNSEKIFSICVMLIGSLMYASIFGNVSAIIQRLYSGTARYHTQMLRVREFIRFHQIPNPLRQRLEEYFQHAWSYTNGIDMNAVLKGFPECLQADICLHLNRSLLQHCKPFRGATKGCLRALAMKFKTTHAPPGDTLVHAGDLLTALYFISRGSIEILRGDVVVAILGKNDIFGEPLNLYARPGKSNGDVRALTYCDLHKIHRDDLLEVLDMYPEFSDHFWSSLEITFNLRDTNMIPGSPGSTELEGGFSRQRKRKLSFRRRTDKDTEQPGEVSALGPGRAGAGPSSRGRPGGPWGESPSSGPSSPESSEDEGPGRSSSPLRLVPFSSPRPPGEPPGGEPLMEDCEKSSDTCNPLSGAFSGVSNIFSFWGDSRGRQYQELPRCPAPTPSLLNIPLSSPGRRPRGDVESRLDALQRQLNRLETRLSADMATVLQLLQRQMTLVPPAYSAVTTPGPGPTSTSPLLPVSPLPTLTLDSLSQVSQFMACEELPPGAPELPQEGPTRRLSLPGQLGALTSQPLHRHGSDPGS

This assay addresses human ether-à-go-go-related gene (hERG) potassium channel (human, UniProt Q12809). The assay can be described thus: primary screen, population patch clamp on CHO cells stably expressing hERG; higher = less effect of the substance.
With `O=C(COC(=O)Cc1ccsc1)Nc1cccc(Cl)c1`, the “hERG current change (%, negative = inhibition) at 1uM” value was determined as 0.601%.
In the case of `Cl.O=S(=O)(c1ccc2ccccc2c1)N(CC(O)CN1CCOCC1)c1ccccc1` (stereo not shown) it was -21.2%.
Under `Cc1ccc(NC(=O)c2cc(NC(=O)CCC(=O)O)ccc2N2CCCCC2)cc1` stands 11.9%.
In the case of `N=c1c(S(=O)(=O)c2ccccc2)cc2c(=O)n3ccccc3nc2n1Cc1ccco1` it was 18.6%.
`OCC1(CCOc2ccccc2)CCN(Cc2cccn2-c2ncccn2)CC1`: the “hERG current change (%, negative = inhibition) at 1uM” value is listed as -82.4%.
In the case of `CCOC(=O)C(=O)NC(C)CCc1ccccc1` (stereo not shown) it was 9.43%; in that of `CC(C)c1cc(C(=O)N2CCCC(N3CCN(c4ccc(F)cc4)CC3)C2)no1` (stereo not shown), -36.4%.
Take `O=C(NCCn1cccn1)c1ccc(OC2CCN(CCc3ccccc3)CC2)cc1`: the “hERG current change (%, negative = inhibition) at 1uM” value was found to be -1.71%.
In the case of `Cc1cc(S(=O)(=O)N2CCN(c3c(C)cccc3C)CC2)ccc1F`, the “hERG current change (%, negative = inhibition) at 1uM” value amounted to -0.574%.
In the case of `CCOC(=O)N1CCN(CC(=O)Nc2ccc([N+](=O)[O-])cc2C(=O)Nc2ccccc2F)CC1` it was -5.13%; in that of `CCc1ccccc1NC(=O)c1ccc(Cn2cc([N+](=O)[O-])cn2)cc1`, -3.78%; in that of `COc1ccc(/C=C2\N=C3CCCCCN3C2=O)cc1OC`, 14.8%.
In the case of `COC(=O)C1(C)Cc2cc(OC(C)=O)c(OC(C)=O)cc2N1` (stereo not shown) it was 11.7%; in that of `CC(C)=CCOc1ccc2c(C)c(CC(=O)N3C[C@H]4C[C@@H](C3)c3cccc(=O)n3C4)c(=O)oc2c1C`, -18.5%; in that of `CC1(c2nnc(-c3ccncc3)o2)CC(c2cccc(Cl)c2)=NO1` (stereo not shown), 13.4%.
In the case of `CCCOc1ccc(OCCCCNC(C)CC)cc1.O=C(O)C(=O)O` (stereo not shown) it was 1.92%.
As for `COc1ccc(C2CC(C(F)(F)F)n3nc(C(=O)N(C)Cc4cn(C)nc4C)c(Cl)c3N2)cc1` (stereo not shown), the “hERG current change (%, negative = inhibition) at 1uM” value is given as -3.33%.
Turning to `COc1ccc(-c2cc(C)no2)cc1S(=O)(=O)N(C)c1ccc(C)c(C)c1`, the “hERG current change (%, negative = inhibition) at 1uM” value is 9.2%.
Under `COc1ccc(Sc2ccc(NC(=O)c3ccccc3Cl)cc2C#N)cc1` stands 8.52%; under `Cc1cccn2c(=O)c3cc(C(=O)NCC4CCCO4)c(=N)n(CCN4CCOCC4)c3nc12` (stereo not shown), -50.1%.
Under `CCOC(=O)C1CCCCN1C(=O)CCc1c(C)nc2cc(-c3ccccc3)nn2c1C` (stereo not shown) stands -14%; under `CCOC(=O)C1(CCCc2ccccc2)CCN(Cc2cnc(C)s2)CC1`, -44.7%.
For `CN1CCN(c2ccc(Cl)cc2NC(=O)CC2OC(=O)c3ccccc32)CC1` (stereo not shown), the “hERG current change (%, negative = inhibition) at 1uM” value is -61.2%.
In the case of `c1cncc(COC2CCCN(Cc3nc(-c4cccs4)no3)C2)c1` (stereo not shown) it was 15.7%.
Turning to `COCCn1ccc2c(OCC(=O)NCCc3ccccc3)cccc2c1=O`, the “hERG current change (%, negative = inhibition) at 1uM” value is 0.744%.
With `CCOC(=O)Nc1ccc2c(c1)N(C(=O)CCN(C)C)c1ccccc1S2.Cl`, the “hERG current change (%, negative = inhibition) at 1uM” value is on record as -5.69%.
In the case of `O=C(O)CCSc1nc2ccccc2n1Cc1ccccc1` it was 13.1%; in that of `CCOc1cc(CN2CCCC(CNC(=O)c3ccc(F)cc3)C2)ccc1OC` (stereo not shown), -17%; in that of `CCOC(=O)N1CCN(c2ncnc3c2oc2nc(C(C)C)c4c(c23)CCC4)CC1`, 6.16%.
On to `CCCCc1ccc(NC(=S)NN2CCOCC2)cc1`, for which the “hERG current change (%, negative = inhibition) at 1uM” value came out at 12.1%.
In the case of `COc1ccccc1N1CCN(C(=O)CSc2nnc3c4ccccc4nc(Cc4ccccc4)n23)CC1` it was -1.26%.
In the case of `O=S(=O)(c1ccccc1)N(CC(O)CN1CCCC1)c1ccccc1` (stereo not shown) it was 3.65%; in that of `O=C(c1ccccc1)c1ccc(OCC(O)CN2CCN(S(=O)(=O)N3CCCCC3)CC2)cc1` (stereo not shown), -12.6%.
In the case of `CC(=O)NCCC(=O)N(C)CC1CCN(CCc2cccc(C(F)(F)F)c2)CC1` it was 12.5%; in that of `O=C(CCC(=O)c1ccc(F)cc1)OCc1nnc(-c2ccc([N+](=O)[O-])cc2)o1`, 1.72%.
`O=C(c1ccc(F)cc1)C1CCN(Cc2ccc(F)cc2)CC1`: the “hERG current change (%, negative = inhibition) at 1uM” value is listed as 2.51%.
In the case of `COc1ccc(C(=O)C2CCCN(Cc3cccn3-c3ccccn3)C2)cc1F` (stereo not shown) it was -87.1%; in that of `COc1ccc(Nc2nc(N)nc(CN(C)C3CCCCC3)n2)cc1`, -17.9%.
In the case of `Cc1ccc(-n2nc(C(=O)N3CCOCC3)cc2-c2ccc(Cl)cc2)cc1` it was -87.4%; in that of `COc1ccc(/C=C(/NC(=O)c2ccccc2)C(=O)NCCCn2ccnc2)cc1OC`, 15.3%.
In the case of `COc1ccc(C(=O)NCC(=O)OCc2ccc(F)cc2Cl)cc1OC` it was 11.2%; in that of `Cc1ccc(S(=O)(=O)Nc2cccc(Cl)c2)cc1NC(=O)c1cccnc1`, 5.21%; in that of `COc1ccc(CCNC(=O)CN2C(=O)NC(Cc3c[nH]c4ccccc34)C2=O)cc1` (stereo not shown), 9.58%.
For `O=C(Nc1ccc(C(=O)O)cc1)/C(=C\c1ccc2c(c1)OCO2)NC(=O)c1ccco1`, the “hERG current change (%, negative = inhibition) at 1uM” value is reported as 19.4%.
Under `CCOC(=O)c1c(CSC(=N)N)n(-c2ccccc2)c2cc(Br)c(OC(C)=O)cc12` stands -57.4%; under `COc1ccc(CN2CCC(CO)(Cc3cccc(C(F)(F)F)c3)CC2)cc1Cn1cccn1`, -35.3%; under `COc1ccccc1N1CCN(S(=O)(=O)c2cc(Br)cnc2N)CC1`, 15.3%.
Regarding `COc1cccc(OC)c1OCCCCN1CCCCC1.O=C(O)C(=O)O`, the “hERG current change (%, negative = inhibition) at 1uM” value is listed as 9.21%.
In the case of `Cc1cc2c(cc1C)C(c1ccccc1Br)CC(=O)N2` (stereo not shown) it was 13.7%.
Under `COc1cc(C(=O)N2CCN(C(=O)COc3ccc4ccccc4c3)CC2)cc(OC)c1OC` stands -54%; under `CC(=O)NC(c1ccco1)c1ccc2cccnc2c1O` (stereo not shown), -3.48%; under `Oc1[nH]c2ccc(Br)cc2c1N=NC(=S)N1CCOCC1`, 17.6%.
In the case of `Cc1ccccc1NC(=O)CN1CCN(Cc2ccccc2)CC1` it was 1.75%; in that of `Cc1ccccc1-[n+]1c(-c2ccccc2)cc(-c2ccccc2)cc1-c1ccccc1.[O-][Cl+3]([O-])([O-])[O-]`, -55.8%; in that of `CN(C)C(=S)NC(=NCc1ccc([N+](=O)[O-])cc1)c1ccccc1`, -60.3%.
As for `CC(=O)Nc1cccc(NC(=O)CSc2nccn2Cc2ccccc2)c1`, the “hERG current change (%, negative = inhibition) at 1uM” value turned out to be 14.4%.
Consider `CNC(=O)C1=C(C)Nc2nc3ccccc3n2C1c1ccc(F)cc1` (stereo not shown), for which the “hERG current change (%, negative = inhibition) at 1uM” value was 7.95%.
Under `CCCCCn1c(=NC(=O)c2cccnc2)c(C#N)cc2c(=O)n3cccc(C)c3nc21` stands -5.66%; under `O=C(OCc1nnc(-c2ccc([N+](=O)[O-])cc2)o1)C1CCN(C(=O)c2ccc(F)cc2)CC1`, -71.4%.
In the case of `Cc1cccn2c(=O)c3cc(C#N)c(=O)n(CCCN4CCOCC4)c3nc12` it was -21.2%; in that of `CC1(C)Cc2c(C#N)c(SCC(=O)c3ccccc3)nc(N3CCOCC3)c2CS1`, 13%; in that of `COc1ccc(Cc2nnc(SCC(=O)Nc3ccc(C)c(Cl)c3)[nH]c2=O)cc1`, 5.51%.
In the case of `O=C(O)c1ccc(S(=O)(=O)N2CCC3(CC2)CC(=O)c2ccccc2O3)cc1` it was 10.5%; in that of `CC1CN(CCCOc2ccc([N+](=O)[O-])cc2)CC(C)O1.O=C(O)C(=O)O` (stereo not shown), -59.6%.
For `COc1ccc(NC(=S)Nc2ccc(OC)cc2OC)c(OC)c1`, the “hERG current change (%, negative = inhibition) at 1uM” value was 17.8%.
With `O=S1(=O)[C@H]2C[C@@H]3C=C[C@]2(CN1Cc1ccc(C(F)(F)F)cc1)O3`, the “hERG current change (%, negative = inhibition) at 1uM” value was found to be 4.34%.
In the case of `CCCOc1ccc(C(=O)N2CCN(c3ccc(N)cc3Cl)CC2)cc1` it was -6.51%; in that of `CN(C)CCN(Cc1ccc(Cl)cc1)c1ccccn1.Cl`, -57.1%.
Under `COC(=O)c1ccccc1NC(=O)CN1CCN(Cc2ccccc2)CC1` stands -69.6%; under `COP(=O)(CC(=O)c1ccccc1)CC(=O)c1ccccc1`, 8.51%; under `COc1ccc(C(=O)N2CCC(C(=O)c3c(C)cc(C)cc3C)CC2)cc1`, -8.27%.
Under `C=CCN(c1ccccc1)S(=O)(=O)c1cccc(C(=O)NCC(c2ccccc2OC)N2CCCC2)c1` (stereo not shown) stands -12.9%.
On to `CCN(CC)CCN(Cc1cc2ccc(C)cc2[nH]c1=O)C(=O)NC1CCCCC1`, for which the “hERG current change (%, negative = inhibition) at 1uM” value turned out to be -23.9%.
Regarding `CCN(CC)CC(=O)NN=C(c1ccccc1)c1ccccc1`, the “hERG current change (%, negative = inhibition) at 1uM” value is on record as -78.2%.
As for `CCC(=O)N1CCN(CCN=CC2=C(O)CC(c3cccs3)CC2=O)CC1` (stereo not shown), the “hERG current change (%, negative = inhibition) at 1uM” value turned out to be 9.17%.
Turning to `O=C(CSc1nnc(-c2ccncc2)o1)Nc1nncs1`, the “hERG current change (%, negative = inhibition) at 1uM” value amounted to 15.3%.
As for `NC(=O)C1CCCc2c1n(Cc1ccccc1)c1ccccc21` (stereo not shown), the “hERG current change (%, negative = inhibition) at 1uM” value was 9.63%.
In the case of `Cc1ccc(/C=C/C(=O)NCCCN2CCN(CCCNC(=O)/C=C/c3ccc(C)cc3)CC2)cc1` it was 7.32%; in that of `CCC1CCCCN1CC(=O)c1c(C)[nH]c2ccc(OC)cc12` (stereo not shown), -5.25%; in that of `CCCCN1C(Nc2ccccc2)=NC[C@@H]1C`, 16.3%.
In the case of `CCc1ccc(N2C(=O)NC(=O)C(CCc3ccncc3)(CCc3ccncc3)C2=O)cc1` it was -41.1%; in that of `COc1ccc(C2C(C(=O)Nc3ccccc3OC)=C(C)Nc3nnnn32)c(OC)c1` (stereo not shown), 7.88%.
In the case of `COc1ccc(CCn2c(=N)c(C(=O)NCC3CCCO3)cc3c(=O)n4cccc(C)c4nc32)cc1` (stereo not shown) it was -88.1%; in that of `COc1ccc(N2CCN(C(=O)c3cc(=O)c4cc(C)ccc4o3)CC2)cc1`, -3.09%.
For `COc1ccc(NC(=O)CSc2nnc(Cn3c(=O)sc4ccccc43)n2C)c(OC)c1`, the “hERG current change (%, negative = inhibition) at 1uM” value is -2.58%.
